We go through four compounds from PubChem BioAssay.

In experiment [1] the test system is Wnt5a (protein binding on small-molecule microarray). Kind of experiment: small molecules binding Wnt5a protein – biophysical, small-molecule microarray, 635/667 nm fluorescence, primary screen (AID 1142).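 Further: fluorescence read at 667 nm with signal to noise per printed feature.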 To be noted: 635 nm fluorescence, higher = more signal.
Experiment [2] in a line: ATP-based viability of Huh7 replicon cells – cell-based, CellTiter-Glo luminescence, basal, 48 h, cytotoxicity control for HCV replication inhibitor project, primary screen (AID 1143).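 Further: Huh7 hepatoma cells carrying a hepatitis C replication reporter with no stimulus; test concentration not given here.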 To be noted: higher = more signal, called active from +8 up or from −8 down. Background: In antiviral work, replicon cells carry a viral genome segment that copies itself.
Experiment [3] in a line: Pseudomonas biofilm growth suppression – PAO1 strain, BacTiter-Glo luminescence, LB-PBS, primary screen (AID 1144). The following applies: P. aeruginosa PAO1 biofilm, 12 h, higher = more signal.
Experiment [4] is described as follows: basal CRE-LacZ reporter activity in PC12 – cell-based, unstimulated, primary screen (AID 1145). To be noted: no forskolin, luminescence, 4.5 h, higher = more signal, called active from +8 up or from −8 down.
Experiment [5] can be described thus: forskolin-driven CRE-LacZ activity in PC12 – cell-based, CRE-LacZ reporter, forskolin-stimulated, primary screen (AID 1146).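 Further: PC12 cells with 6xCRE LacZ reporter stimulated by forskolin 10 µM; beta-galactosidase reporter signal reflecting CREB driven transcription.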 The following applies: luminescence, 4.5 h, higher = more signal, called active from +8 up or from −8 down.
Experiment [6] has as its target Streptavidin (Streptomyces avidinii) (UniProt P22629). The experiment in a line: compounds binding control protein streptavidin – biophysical, small-molecule microarray, 635/667 nm fluorescence, artefact control for SMM compound annotation, primary screen (AID 1147).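 Further: signal reflects streptavidin binding to arrayed compounds as a control protein.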 To be noted: higher = more signal.
A short description of experiment [7]: probe aInhba binding on compound microarray – biochemical, small-molecule microarray, 635/667 nm fluorescence, primary screen (AID 1148).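 Further: score merges 667nm spot fluorescence with signal-to-noise for antibody binding to printed compounds.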 To be noted: higher = more signal.
Experiment [8] has as its target Torsin-1A (Homo sapiens) (UniProt O14656). The experiment in a line: TOR1A wild-type binding on microarray – cell lysate, small-molecule microarray, lysate, 635/667 nm, primary screen (AID 1149). The following applies: COS7 hTOR1A-WT lysate, 635 nm fluorescence, higher = more signal.
The target is the same in experiment [9]. The experiment in a line: torsin A mutant lysate binding on microarrays – cell lysate, small-molecule microarray, COS7 lysate, 635/667 nm fluorescence, primary screen (AID 1150).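 Further: score pools 667 nm emission and signal to noise measuring lysate protein binding.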 To be noted: COS7 hTOR1A mutant lysate, 635 nm fluorescence, higher = more signal.
For experiment [10], the system named is Sonic hedgehog protein (Shh). Kind of experiment: Sonic hedgehog microarray binding compounds – biochemical, small-molecule microarray, 635/667 nm fluorescence, primary screen (AID 1151).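 Further: Shh protein binding to compounds spotted on small-molecule microarray slides; score combines spot fluorescence intensity with signal-to-noise across triplicate slides.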 To be noted: 635 nm fluorescence, higher = more signal.
A short description of experiment [11]: optical density shifts of acrAB sulA E. coli – strain DRC41, OD650, 48 h, E. coli filamentation inducer project, primary screen (AID 1152).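 Further: E. coli MC1000 strain DRC41 lacking acrAB efflux pump and sulA.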 To be noted: higher = more signal, called active from +8 up or from −8 down.
The nature of experiment [12]: probe aLefty1 binding on compound microarray – biochemical, small-molecule microarray, 635/667 nm fluorescence, primary screen (AID 1153).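 Further: score merges spot fluorescence with signal-to-noise ratio from the scanned slide images.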 To be noted: higher = more signal.
The nature of experiment [13]: plasmodial surface anion channel blockers, osmotic lysis – cell-based, P. falciparum Indochina, OD700, 1 h, primary screen (AID 1154). The following applies: P. falciparum Indochina infected RBC osmotic lysis, higher = more signal, called active from +8 up or from −8 down.
A short description of experiment [14]: plasmodial surface anion channel blockers, osmotic lysis – cell-based, P. falciparum Indochina, OD700, 2 h, primary screen (AID 1155).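 Further: lysis reports solute entry through the parasite surface anion channel PSAC.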 The following applies: P. falciparum Indochina infected erythrocytes, higher = more signal, called active from +8 up or from −8 down.
A short description of experiment [15]: changes in parasitized red cell lysis, either direction – P. falciparum Indochina, OD700, 3 h, PSAC antagonist project, primary screen (AID 1156). The following applies: P. falciparum-infected erythrocytes, osmotic lysis, higher = more signal, called active from +8 up or from −8 down.
Experiment [16] is described as follows: plasmodial surface anion channel blockers, osmotic lysis – cell-based, P. falciparum Indochina, OD700, 18 h, primary screen (AID 1157). To be noted: P. falciparum Indochina infected erythrocytes, osmotic lysis OD700, 18 h; higher = more signal, called active from +8 up or from −8 down.
Experiment [17] in a line: S6 kinase pathway phospho-S6 level changes – cell-based, A549, cytoblot, luminescence, serum-stimulated, primary screen (AID 1158).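 Further: serum-stimulated A549 lung adenocarcinoma cells; signal is phosphorylated S6 detected by cytoblot immunostaining with HRP secondary.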 The following applies: 5 h, higher = more signal.
Experiment [18] deals with NADPH oxidase 2 (Homo sapiens) (UniProt P04839). Kind of experiment: compounds shifting NOX2 Amplex Red fluorescence – cell-based, HEK293-NOX2, PMA-stimulated, NOX inhibitor project, primary screen (AID 1159). Further: test concentration not given here. The following applies: 45 min, higher = more signal, called active from +8 up or from −8 down.
Experiment [19] addresses NADPH oxidase 4 (Homo sapiens) (UniProt Q9NPH5). The experiment in a line: compounds shifting NOX4 Amplex Red fluorescence – cell-based, HEK293-NOX4, tetracycline-induced, NOX inhibitor project, primary screen (AID 1160). To be noted: HEK293-NOX4, Amplex Red H2O2 fluorescence, 45 min; higher = more signal, called active from +8 up or from −8 down.
Experiment [20] addresses NADPH oxidase 5 (Homo sapiens) (UniProt Q96PH1). The experiment in a line: compounds shifting NOX5 Amplex Red fluorescence – cell-based, HEK293-NOX5, NOX inhibitor project, primary screen (AID 1161). To be noted: HEK293-NOX5, ionomycin, 45 min, higher = more signal.

Activity calls are given as the source filed them. Unless noted, how the calls were made is not given here.

Sequence of NADPH oxidase 2 (Homo sapiens) (P04839 whole entry, looked up): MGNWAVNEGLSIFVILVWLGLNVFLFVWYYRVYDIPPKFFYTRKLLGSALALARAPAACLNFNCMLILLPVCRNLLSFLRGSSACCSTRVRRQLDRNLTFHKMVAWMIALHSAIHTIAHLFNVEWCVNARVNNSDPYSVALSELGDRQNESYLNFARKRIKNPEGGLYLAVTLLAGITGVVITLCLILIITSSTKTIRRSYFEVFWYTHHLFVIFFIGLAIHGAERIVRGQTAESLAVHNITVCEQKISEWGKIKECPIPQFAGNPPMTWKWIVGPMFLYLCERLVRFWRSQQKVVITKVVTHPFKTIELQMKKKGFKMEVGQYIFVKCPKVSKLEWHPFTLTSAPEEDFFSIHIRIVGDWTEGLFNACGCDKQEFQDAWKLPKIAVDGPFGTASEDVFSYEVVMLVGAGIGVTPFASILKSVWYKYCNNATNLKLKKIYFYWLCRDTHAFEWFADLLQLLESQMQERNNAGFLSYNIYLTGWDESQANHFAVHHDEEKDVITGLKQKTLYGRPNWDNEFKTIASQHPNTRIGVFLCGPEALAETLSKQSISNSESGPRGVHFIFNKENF
Sequence of NADPH oxidase 5 (Homo sapiens) (Q96PH1 whole entry, looked up): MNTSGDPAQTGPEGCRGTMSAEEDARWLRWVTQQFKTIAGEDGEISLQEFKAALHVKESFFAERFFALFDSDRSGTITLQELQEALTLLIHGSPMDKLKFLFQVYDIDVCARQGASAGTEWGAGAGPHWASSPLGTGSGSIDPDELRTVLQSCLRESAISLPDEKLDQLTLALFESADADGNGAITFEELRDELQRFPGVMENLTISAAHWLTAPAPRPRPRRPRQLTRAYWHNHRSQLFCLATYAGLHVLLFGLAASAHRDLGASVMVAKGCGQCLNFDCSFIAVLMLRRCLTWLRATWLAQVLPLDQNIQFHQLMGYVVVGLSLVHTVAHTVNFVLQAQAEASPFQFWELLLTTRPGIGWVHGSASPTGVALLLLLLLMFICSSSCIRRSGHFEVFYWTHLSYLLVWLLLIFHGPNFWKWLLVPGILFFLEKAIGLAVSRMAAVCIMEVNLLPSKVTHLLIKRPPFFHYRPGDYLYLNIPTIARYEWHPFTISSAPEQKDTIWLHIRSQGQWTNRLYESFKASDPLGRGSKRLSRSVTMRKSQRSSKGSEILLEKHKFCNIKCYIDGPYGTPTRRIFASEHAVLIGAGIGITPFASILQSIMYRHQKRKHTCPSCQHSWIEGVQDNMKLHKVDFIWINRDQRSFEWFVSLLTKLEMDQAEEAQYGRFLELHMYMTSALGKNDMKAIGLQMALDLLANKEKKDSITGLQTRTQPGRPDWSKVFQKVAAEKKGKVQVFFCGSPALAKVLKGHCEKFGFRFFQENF
Sequence of Streptavidin (Streptomyces avidinii) (P22629 whole entry, looked up): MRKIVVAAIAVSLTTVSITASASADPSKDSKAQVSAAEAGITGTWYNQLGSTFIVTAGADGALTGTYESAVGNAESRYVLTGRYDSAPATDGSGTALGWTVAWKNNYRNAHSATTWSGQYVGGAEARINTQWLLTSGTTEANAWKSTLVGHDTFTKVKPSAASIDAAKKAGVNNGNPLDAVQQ
Sequence of NADPH oxidase 4 (Homo sapiens) (Q9NPH5 whole entry, looked up): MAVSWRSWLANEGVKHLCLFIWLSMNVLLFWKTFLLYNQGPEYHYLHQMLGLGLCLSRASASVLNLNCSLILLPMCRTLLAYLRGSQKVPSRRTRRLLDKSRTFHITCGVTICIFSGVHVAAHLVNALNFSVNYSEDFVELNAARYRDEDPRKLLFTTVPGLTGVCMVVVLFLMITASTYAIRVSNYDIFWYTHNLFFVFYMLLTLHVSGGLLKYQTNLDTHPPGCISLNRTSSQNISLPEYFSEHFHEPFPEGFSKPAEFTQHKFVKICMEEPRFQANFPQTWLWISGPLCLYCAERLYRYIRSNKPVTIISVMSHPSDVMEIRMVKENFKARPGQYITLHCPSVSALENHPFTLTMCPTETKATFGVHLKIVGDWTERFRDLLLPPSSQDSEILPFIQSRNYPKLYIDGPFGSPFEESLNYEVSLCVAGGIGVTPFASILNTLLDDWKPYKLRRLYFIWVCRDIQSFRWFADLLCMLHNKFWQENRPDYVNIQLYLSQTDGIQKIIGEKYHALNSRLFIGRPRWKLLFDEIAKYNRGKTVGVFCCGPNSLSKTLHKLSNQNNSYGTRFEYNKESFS
Sequence of Torsin-1A (Homo sapiens) (O14656 whole entry, looked up): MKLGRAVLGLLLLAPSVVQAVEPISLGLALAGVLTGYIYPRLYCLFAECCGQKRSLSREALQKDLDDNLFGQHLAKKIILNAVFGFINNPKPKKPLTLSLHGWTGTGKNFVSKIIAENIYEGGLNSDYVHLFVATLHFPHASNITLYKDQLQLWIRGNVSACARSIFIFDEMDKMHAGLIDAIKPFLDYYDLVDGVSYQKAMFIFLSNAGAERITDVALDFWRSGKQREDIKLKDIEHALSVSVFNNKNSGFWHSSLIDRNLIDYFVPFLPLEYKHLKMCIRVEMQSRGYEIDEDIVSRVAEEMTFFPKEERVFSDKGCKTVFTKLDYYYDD

For the compound `CCCCC(=C=CC[C@H](O)c1ccc(OCCO)cc1)C[C@H](O)c1ccccn1`, the composite z-score in experiment [1] is 0.259; in experiment [6], -0.319; in experiment [7] it was 0.0398; in experiment [8], 0.215; in experiment [9], 1.58; in experiment [10] it was 1.17. For the same compound, in [12], the composite z-score is -0.0536. Further, the z-score was -0.671 (inactive) in [2]; 0.229 (inactive) in experiment [3]; 5.13 (inactive) in experiment [4]; -0.533 (inactive) in experiment [5]; 0.558 (inactive) in experiment [11]; 15.4 (active) in experiment [13]. Besides, the z-score in [14] is 2.3 (inactive); in experiment [15] it was 1.11 (inactive); in experiment [16], 1.07 (inactive); in experiment [17], 0.433; in experiment [18], 1.26 (inactive); in [19], 0.364 (inactive). Further, the z-score in [20] was -1.34.

Regarding `CCCCN1CC=CC23O[C@@H]4/C=C\CCC(C)OC(=O)C4[C@H]2C(=O)N(C(C)CO)[C@@H]3C1=O` (stereo not given in full), the composite z-score in experiment [1] was -0.0151; in [6], -0.447; in experiment [7], -0.161; in experiment [8] it was -0.185; in [9], -1.01; in experiment [10] it was -0.0387. The composite z-score in [12] is -0.331. Besides, the z-score in experiment [2] is 0.24 (inactive); in [3], -0.297 (inactive); in experiment [4], -0.497 (inactive); in experiment [5], -0.21 (inactive); in experiment [11], 0.0581 (inactive); in experiment [13] it was 1.82 (inactive). Also, the z-score in experiment [14] was -0.0918 (inactive); in [15], 1.19 (inactive); in experiment [16], 0.16 (inactive); in experiment [17], -0.0969; in experiment [18], 0.809 (inactive); in experiment [19], -0.42 (inactive). The z-score in experiment [20] was 1.27.

On to `COc1ccc(CCNC(=O)[C@@H]2c3ccccc3C(=O)N(CC34CC5CC(CC(C5)C3)C4)[C@H]2c2ccc(CO)cc2)cc1`, for which the composite z-score in experiment [1] was 0.788; in [6] it was 0.4; in experiment [7], -0.0006; in experiment [8], 0.713; in experiment [9], 0.801; in experiment [10], 1.4. This compound registered a composite z-score in experiment [12] of -0.0982. Besides, the z-score is -3.34 (inactive) in experiment [2]; -2.65 (inactive) in [3]; 0.441 (inactive) in experiment [4]; -0.887 (inactive) in experiment [5]; 0.414 (inactive) in [11]; 5.38 (inactive) in [13]. Also, the z-score in [14] was 0.345 (inactive); in experiment [15], 0.68 (inactive); in [16], -0.484 (inactive); in experiment [17], 1.15; in experiment [18], -2.37 (inactive); in [19] it was -1.91 (inactive). In experiment [20], the z-score was -5.14.

Consider `CC[C@H](C)C(=O)O[C@H]1CC[C@]2(C)C3=C(CCC2C1(C)C)[C@]1(C)CC[C@H]([C@H](C)CCCC(C)C)[C@@]1(C)CC3` (stereo not given in full), for which the composite z-score was 0.0143 in experiment [1]; 0.984 in [6]; -0.292 in experiment [7]; 0.214 in experiment [8]; 0.339 in [9]; 0.613 in [10]. In experiment [12], this compound registered a composite z-score of -0.142. For the same compound, the z-score in experiment [2] was 0.15 (inactive); in [3], -0.0646 (inactive); in experiment [4], 0.947 (inactive); in [5] it was -1.24 (inactive); in experiment [11] it was 2.16 (inactive); in [13] it was -0.223 (inactive). Also, the z-score in experiment [14] was -0.121 (inactive); in experiment [15], -0.589 (inactive); in experiment [16] it was -0.136 (inactive); in experiment [17], 0.231; in [18] it was -0.371 (inactive); in experiment [19] it was -0.0141 (inactive). In experiment [20], the z-score was -0.162.
